A short description of assay [1]: Natriuretic polypeptide receptor (hNpr1) antagonism - Pilot counterscreen GloSensor control cell line (AID 1347045). Also: potency is read from the fitted curve at half-maximal effect. The gist of the method: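 HEK293 cGMP-sensor cells; 2% GloSensor reagent 2 h RT; LOPAC compounds in 1:5 titrations 30-50 min; 50 uM SNP 20 min; luminescence pre-read and post-read.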
Assay [2] has as its target Atrial natriuretic peptide receptor 1 (Homo sapiens) (UniProt P16066). Nature of the assay: Natriuretic polypeptide receptor (hNpr1) antagonism - Pilot screen (AID 1347049).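 Also: agonist-evoked cGMP luminescence read 20 min after hNppA addition.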 Also: potency is read from the fitted curve at half-maximal effect. The gist of the method:
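cGMP-sensor HEK293/hNpr1 cells, 1500/well, plated overnight at 37C. 2% GloSensor reagent, 2 h RT. Compound (23 nL pin transfer) 30 min RT, baseline luminescence pre-read. 0.1 nM hNppA, 20 min RT, post-read.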

In assay [3] the target is Atrial natriuretic peptide receptor 2 (Homo sapiens) (UniProt P20594). The assay can be described thus: Natriuretic polypeptide receptor (hNpr2) antagonism - Pilot subtype selectivity assay (AID 1347050). Also: potency is read from the fitted curve at half-maximal effect. The gist of the method: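 Luminescence from a genetically encoded cGMP luciferase biosensor in hNpr2-expressing HEK293 cells is read before and 20 min after adding 1 nM hNppC. Test compounds, in interplate 1:5 titrations, are added 30-50 min ahead of the agonist.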

The nature of assay [4]: NS1 protein of Zika virus - qHTS assay to identify small molecule inhibitors in human HEK 293 cells (AID 1347053; active = well fitted curve in the direction sought with a large enough effect; an effect the other way counts as inactive or inconclusive; also: series mostly up to about 46 µM; nearly all actives have a fitted effect of over 55% in size). The gist of the method:
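In this cell-based screen, HEK 293 cultures received compound for one hour before Zika MR766 at MOI = 0.5. NS1 was quantified 24 hours later by TR-FRET, normalized to virus-free wells and infected wells.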
On the technique in general: qHTS replaces the single test concentration by a dilution series.

Assay [5] has as its target T1, Tyrosine-protein phosphatase non-receptor type substrate 1 (Homo sapiens) + Leukocyte surface antigen CD47 (Homo sapiens) (UniProt P78324+Q08722). The assay can be described thus: CD47-SIRPalpha protein protein interaction - LANCE assay qHTS validation (AID 1347057; active = well fitted curve in the direction sought with a large enough effect in the signal ratio, with a control signal flat, not every such curve was filed as active; the % refers to the signal ratio; also: series mostly up to about 38 µM). A digest of the protocol: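 Inhibition of soluble CD47/SIRPalpha ectodomain association by titrated compounds, measured as 665/615 nm time-resolved FRET ratio after sequential 30 min room-temperature incubations.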

In assay [6] the target is T1, Tyrosine-protein phosphatase non-receptor type substrate 1 (Homo sapiens) + Leukocyte surface antigen CD47 (Homo sapiens). The assay can be described thus: CD47-SIRPalpha protein protein interaction - Alpha assay qHTS validation (AID 1347059; active = well fitted curve in the direction sought with a large enough effect; an effect the other way counts as inactive or inconclusive;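 also: bead proximity luminescence from CD47 binding SIRPalpha after compound preincubation with SIRPalpha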). The gist of the method: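 SIRPalpha-biotin 25 nM + cpd, 30 min RT, dark; add CD47-His 12.5 nM, 30 min; add Ni-NTA/SAV beads 10 ug/mL, 30 min; AlphaScreen. Buffer PBS pH 7.4 + 0.05% IGEPAL CA-630. Non-biotinylated SIRPalpha as control inhibitor.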

The target in assay [7] is Parathyroid hormone/parathyroid hormone-related peptide receptor (Homo sapiens) (UniProt Q03431). Nature of the assay: qHTS for PTHR1 Agonists: Optimization Screen against the NCGC LOPAC library (AID 1347079; active = well fitted curve in the direction sought with a large enough effect; an effect the other way counts as inactive or inconclusive;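 also: GloSensor cAMP luminescence in HEK-293 GP2 cells expressing human PTHR1 with IBMX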). The gist of the method:
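Signal increase flags agonism. GP2 cells, derived from HEK-293, express human PTHR1 and a GloSensor cAMP construct.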

Assay [8] addresses T1, Tyrosine-protein phosphatase non-receptor type substrate 1 (Homo sapiens) + Leukocyte surface antigen CD47 (Homo sapiens). The assay can be described thus: CD47-SIRPalpha protein protein interaction - HTRF assay qHTS validation (AID 1347058; active = well fitted curve in the direction sought with a large enough effect in the signal ratio, not every such curve was filed as active; the % refers to the signal ratio; also: series mostly up to about 38 µM). The gist of the method:
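Soluble extracellular domains (6His-CD47, Avi-tag-biotinylated SIRPalpha) in PBS pH 7.4 with 0.05% IGEPAL CA-630. Compounds were preincubated 30 min at RT with CD47 and anti-His-Eu, then SIRPalpha and SAV-XL665 were added. TR-FRET 665/615 ratio.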
(In TR-FRET formats the signal depends on donor and acceptor labels being close together.)

Structures are written as SMILES. Inconclusive results are not listed. Active and inactive are the calls of the source. Unless noted, calls follow the shape of the full dose curve.

Sequence of Atrial natriuretic peptide receptor 2 (Homo sapiens) (P20594 whole entry, looked up): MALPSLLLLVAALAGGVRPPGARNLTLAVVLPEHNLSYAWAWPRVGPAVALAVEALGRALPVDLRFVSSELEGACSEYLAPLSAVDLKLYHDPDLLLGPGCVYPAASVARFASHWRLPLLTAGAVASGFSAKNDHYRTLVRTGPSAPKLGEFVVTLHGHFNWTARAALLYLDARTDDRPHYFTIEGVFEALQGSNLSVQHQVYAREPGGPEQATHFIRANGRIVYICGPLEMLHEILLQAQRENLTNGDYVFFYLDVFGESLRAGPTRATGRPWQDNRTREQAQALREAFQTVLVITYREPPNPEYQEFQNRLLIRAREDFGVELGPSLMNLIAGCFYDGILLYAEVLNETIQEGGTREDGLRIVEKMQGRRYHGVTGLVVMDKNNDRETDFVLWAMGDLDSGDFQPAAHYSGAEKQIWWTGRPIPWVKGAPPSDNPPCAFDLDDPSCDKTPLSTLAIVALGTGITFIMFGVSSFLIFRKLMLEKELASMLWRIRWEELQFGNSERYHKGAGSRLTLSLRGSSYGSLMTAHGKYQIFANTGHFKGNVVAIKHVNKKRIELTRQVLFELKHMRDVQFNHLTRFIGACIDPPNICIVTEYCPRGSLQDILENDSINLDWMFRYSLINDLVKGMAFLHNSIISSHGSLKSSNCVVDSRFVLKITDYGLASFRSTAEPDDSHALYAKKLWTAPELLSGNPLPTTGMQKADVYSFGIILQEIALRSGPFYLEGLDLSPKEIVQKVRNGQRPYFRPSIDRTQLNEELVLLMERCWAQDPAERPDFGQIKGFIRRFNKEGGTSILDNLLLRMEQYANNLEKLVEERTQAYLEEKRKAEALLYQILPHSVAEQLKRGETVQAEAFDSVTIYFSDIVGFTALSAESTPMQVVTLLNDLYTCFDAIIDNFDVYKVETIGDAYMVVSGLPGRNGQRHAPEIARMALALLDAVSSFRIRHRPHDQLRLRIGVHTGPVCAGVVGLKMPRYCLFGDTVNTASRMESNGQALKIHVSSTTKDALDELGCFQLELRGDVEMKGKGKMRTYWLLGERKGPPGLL
Sequence of Parathyroid hormone/parathyroid hormone-related peptide receptor (Homo sapiens) (Q03431 whole entry, looked up): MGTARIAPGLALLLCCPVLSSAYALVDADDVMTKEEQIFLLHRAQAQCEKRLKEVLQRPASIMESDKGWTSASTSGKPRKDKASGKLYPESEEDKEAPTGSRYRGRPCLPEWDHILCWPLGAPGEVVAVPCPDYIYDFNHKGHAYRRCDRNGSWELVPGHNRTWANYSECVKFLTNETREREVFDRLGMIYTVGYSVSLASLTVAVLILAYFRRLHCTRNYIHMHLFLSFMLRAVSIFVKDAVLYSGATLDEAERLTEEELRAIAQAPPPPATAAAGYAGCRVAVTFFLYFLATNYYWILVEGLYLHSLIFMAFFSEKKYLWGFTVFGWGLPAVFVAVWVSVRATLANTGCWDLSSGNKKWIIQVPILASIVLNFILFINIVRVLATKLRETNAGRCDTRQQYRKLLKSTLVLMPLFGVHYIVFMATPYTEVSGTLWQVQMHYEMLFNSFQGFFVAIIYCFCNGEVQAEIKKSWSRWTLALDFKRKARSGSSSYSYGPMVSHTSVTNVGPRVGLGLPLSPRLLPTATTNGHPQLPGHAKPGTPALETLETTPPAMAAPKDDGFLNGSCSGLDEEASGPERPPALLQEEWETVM
Sequence of Atrial natriuretic peptide receptor 1 (Homo sapiens) (P16066 whole entry, looked up): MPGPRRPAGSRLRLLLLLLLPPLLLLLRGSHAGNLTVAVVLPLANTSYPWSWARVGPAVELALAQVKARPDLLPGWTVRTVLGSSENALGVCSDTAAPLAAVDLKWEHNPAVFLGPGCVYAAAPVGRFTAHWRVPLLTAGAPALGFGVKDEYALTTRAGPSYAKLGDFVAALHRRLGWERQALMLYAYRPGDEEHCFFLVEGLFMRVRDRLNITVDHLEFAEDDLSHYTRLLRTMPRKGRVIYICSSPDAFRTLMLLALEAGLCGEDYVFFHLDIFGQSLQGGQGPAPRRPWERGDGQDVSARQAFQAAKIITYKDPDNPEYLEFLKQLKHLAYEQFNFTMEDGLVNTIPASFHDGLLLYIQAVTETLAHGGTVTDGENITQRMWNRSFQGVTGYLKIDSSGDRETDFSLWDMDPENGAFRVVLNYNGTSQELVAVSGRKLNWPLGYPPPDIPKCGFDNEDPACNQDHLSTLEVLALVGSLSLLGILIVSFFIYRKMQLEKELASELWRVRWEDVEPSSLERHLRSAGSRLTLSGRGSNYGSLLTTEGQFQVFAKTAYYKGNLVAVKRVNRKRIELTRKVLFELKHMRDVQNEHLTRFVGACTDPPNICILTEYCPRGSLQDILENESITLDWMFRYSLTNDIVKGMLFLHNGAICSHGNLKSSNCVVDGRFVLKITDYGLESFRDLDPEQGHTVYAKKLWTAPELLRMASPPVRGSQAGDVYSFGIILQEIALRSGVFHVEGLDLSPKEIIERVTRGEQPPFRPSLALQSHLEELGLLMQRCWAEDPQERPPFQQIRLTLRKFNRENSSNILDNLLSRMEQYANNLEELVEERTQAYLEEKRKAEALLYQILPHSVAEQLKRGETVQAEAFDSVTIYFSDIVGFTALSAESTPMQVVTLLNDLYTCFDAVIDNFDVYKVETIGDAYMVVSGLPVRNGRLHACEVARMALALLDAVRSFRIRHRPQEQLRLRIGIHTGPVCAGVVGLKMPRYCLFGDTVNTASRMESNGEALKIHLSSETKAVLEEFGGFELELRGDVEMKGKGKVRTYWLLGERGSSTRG
T1 sequence (P78324 whole entry, looked up, the tested form may be a part): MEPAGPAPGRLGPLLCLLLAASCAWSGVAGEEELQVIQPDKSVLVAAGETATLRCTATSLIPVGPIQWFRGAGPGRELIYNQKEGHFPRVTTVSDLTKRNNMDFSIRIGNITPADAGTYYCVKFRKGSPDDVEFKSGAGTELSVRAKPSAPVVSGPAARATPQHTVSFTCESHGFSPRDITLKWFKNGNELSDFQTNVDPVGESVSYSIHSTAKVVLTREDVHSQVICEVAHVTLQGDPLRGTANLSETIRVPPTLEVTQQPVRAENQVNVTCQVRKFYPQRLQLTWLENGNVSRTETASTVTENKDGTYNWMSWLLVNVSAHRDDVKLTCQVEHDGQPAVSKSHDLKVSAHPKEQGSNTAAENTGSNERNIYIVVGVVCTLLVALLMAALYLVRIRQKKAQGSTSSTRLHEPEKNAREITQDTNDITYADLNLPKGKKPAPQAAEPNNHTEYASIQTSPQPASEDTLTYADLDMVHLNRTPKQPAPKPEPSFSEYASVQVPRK
T1 sequence (Q08722 whole entry, looked up, the tested form may be a part): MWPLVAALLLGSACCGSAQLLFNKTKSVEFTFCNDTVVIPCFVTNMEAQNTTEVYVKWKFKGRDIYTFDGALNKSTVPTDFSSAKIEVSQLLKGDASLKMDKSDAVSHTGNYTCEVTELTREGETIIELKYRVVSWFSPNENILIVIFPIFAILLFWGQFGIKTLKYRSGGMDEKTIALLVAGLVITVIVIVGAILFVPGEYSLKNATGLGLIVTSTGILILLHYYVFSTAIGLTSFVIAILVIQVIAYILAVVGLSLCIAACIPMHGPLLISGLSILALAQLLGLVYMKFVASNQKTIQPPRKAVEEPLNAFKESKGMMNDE

On to `O=C1NC(=O)/C(=C/c2ccc3nccnc3c2)S1`, for which the Potency result in assay [1], in assay [2], in assay [3], in assay [4], in assay [5] and in assay [6] was “inactive” in each case. Further, the Potency entry in assay [7] is “inactive”.
For `O=C(O)c1cc(=O)c2c(Cl)cc(Cl)cc2[nH]1`, the Potency result in assay [1], in assay [3], in assay [4], in assay [5], in assay [6] and in assay [7] was “inactive” throughout. In addition, the result in assay [8] was inactive.
As for `C[N+]1(C)CCC(OC(=O)C(c2ccccc2)c2ccccc2)CC1`, the Potency entry in assay [1], in assay [3], in assay [4], in assay [5], in assay [6] and in assay [7] was “inactive” in each case. The outcome in assay [8] was inactive.
For `CN(C)c1nc2c(Br)c(Br)c(Br)c(Br)c2[nH]1`, the Potency result in assay [1], in assay [2], in assay [3] and in assay [7] was “inactive” throughout.
Consider `N#C/C(=C\c1ccc(O)c(O)c1)C(=O)c1ccc(O)c(O)c1`, for which the Potency entry in assay [1], in assay [2], in assay [3], in assay [4], in assay [5] and in assay [7] was “inactive” each time.
Regarding `O=[N+]([O-])c1ccc(CSc2ncnc3c2ncn3[C@@H]2O[C@H](CO)[C@@H](O)[C@H]2O)cc1`, the Potency result in assay [1], in assay [2], in assay [3], in assay [4], in assay [5] and in assay [6] was “inactive” throughout. Moreover, the Potency result in assay [7] was “inactive”.
With `CSc1nc(N)c2ncn([C@@H]3O[C@H](COP(=O)(O)OP(=O)(O)OP(=O)(O)O)[C@@H](O)[C@H]3O)c2n1`, the Potency result in assay [1], in assay [3], in assay [4], in assay [5], in assay [6] and in assay [7] was “inactive” each time. Also, the outcome in assay [8] was inactive.
Consider `Cc1ccc(O)c(N=Nc2ccccc2)n1`, for which the Potency in assay [1] was 7.36 µM (active); in assay [2], 16.9 µM (active); in assay [3], 10.4 µM (active). Moreover, the Potency result in assay [5] and in assay [7] was “inactive” throughout.
With `O=C1C(SCCO)=C(SCCO)C(=O)c2ccccc21`, the results for the Potency in assay [1], in assay [2] and in assay [3] were 2.07 µM (active), 5.36 µM (active) and 2.93 µM (active), respectively. In addition, the Potency entry in assay [5], in assay [6] and in assay [7] was “inactive” each time.
On to `O=C(O)[C@@H]1C[C@@H](C(=O)O)N1`, for which the Potency result in assay [1], in assay [2], in assay [3] and in assay [7] was “inactive” each time.
With `CN1CCC[C@H]1c1cccnc1`, the Potency entry in assay [1], in assay [2], in assay [3] and in assay [7] was “inactive” each time.
On to `Nc1ncnc2c1ncn2[C@@H]1O[C@H](COP(=O)(O)CP(=O)(O)OP(=O)(O)O)[C@@H](O)[C@H]1O`, for which the Potency result in assay [1], in assay [3], in assay [4], in assay [5], in assay [6] and in assay [7] was “inactive” throughout. The outcome in assay [8] was inactive.
For the molecule `O=C1O/C(=C/Br)CCC1c1cccc2ccccc12` (stereo not drawn), the Potency in assay [1] was 16.5 µM (active); in assay [2], 19 µM (active); in assay [3] it was 11.7 µM (active). The Potency entry in assay [7] was “inactive”.
Taken in the same sequence, the figures for `NC(=S)NCCC[C@H](N)C(=O)O` were “inactive”, “inactive”, “inactive” and “inactive”.
For the molecule `Cc1ccc(S(=O)(=O)/C=C/C#N)cc1`, the Potency in assay [1] and in assay [3] was 9.27 µM (active) in each case. In addition, the Potency entry in assay [2], in assay [5], in assay [6] and in assay [7] was “inactive” each time. Moreover, in assay [8], the result was inactive.
As for `O=C(O)[C@@H]1C[C@H](C(=O)O)N1`, the Potency entry in assay [1], in assay [2], in assay [3] and in assay [7] was “inactive” each time.
Regarding `NCCSSCCN`, the Potency result in assay [1], in assay [3], in assay [4], in assay [5], in assay [6] and in assay [7] was “inactive” in each case. Moreover, the result in assay [8] was inactive.
As to `CN1CCc2cccc3c2C1Cc1ccc(O)c(O)c1-3` (stereo not drawn), the Potency result in assay [1], in assay [2], in assay [3], in assay [4], in assay [6] and in assay [7] was “inactive” in each case.
`CCCC1(C)C(C#N)(C#N)C1(C#N)C#N`: the Potency in assay [1] is 5.85 µM (active); in assay [2], 8.49 µM (active); in assay [3] it was 4.65 µM (active). Also, in assay [7], the Potency entry was “inactive”.
Regarding `CC(=O)/C=C1\C(=O)N(C)c2ccccc21`, the values for the Potency in assay [1], in assay [2] and in assay [3] were 9.27 µM (active), 16.9 µM (active) and 14.7 µM (active), respectively. For the same molecule, the Potency result in assay [5], in assay [6] and in assay [7] was “inactive” each time.
Turning to `CN(C)CCCO[C@@H]1[C@H]2OC(C)(C)O[C@H]2O[C@@H]1[C@H](O)CO`, the Potency entry in assay [1], in assay [2], in assay [3] and in assay [7] was “inactive” throughout.
Consider `O=[N+]([O-])c1ccc2c(c1)S(=O)(=O)C=C2`, for which the Potency in assay [1] is 9.27 µM (active); in assay [2] it was 10.7 µM (active); in assay [3], 5.85 µM (active). The Potency result in assay [5], in assay [6] and in assay [7] was “inactive” throughout.
For the molecule `N.N.O=C(O)C1(C(=O)O)CCC1.[Pt]`, the Potency entry in assay [1], in assay [2], in assay [3] and in assay [7] was “inactive” throughout.
With `N=C(N)SCCc1ccc(CCSC(=N)N)cc1`, the Potency entry in assay [1], in assay [2], in assay [3] and in assay [7] was “inactive” throughout.
As to `NC(CCCP(=O)(O)O)C(=O)O` (stereo not drawn), the Potency result in assay [1], in assay [2], in assay [3], in assay [4], in assay [5] and in assay [6] was “inactive” each time. Further, the Potency entry in assay [7] was “inactive”. Further, in assay [8], the result was inactive.
On to `Cc1nc2sccn2c(=O)c1CCN1CCC(=C(c2ccccc2)c2ccc(F)cc2)CC1`, for which the Potency entry in assay [1], in assay [2], in assay [3] and in assay [7] was “inactive” throughout.
In the case of `O=C(O)c1cc([N+](=O)[O-])ccc1NCCCc1ccccc1`, the Potency result in assay [1], in assay [2], in assay [3], in assay [4], in assay [5] and in assay [6] was “inactive” each time. Moreover, in assay [7], the Potency entry was “inactive”.
For `CC(COc1ccc(/C=C/c2ccccc2)cc1)[N+](C)(C)C` (stereo not drawn), the Potency result in assay [1], in assay [2], in assay [3] and in assay [7] was “inactive” throughout.
`CCCn1c(=O)c2[nH]c(-c3ccc(OCC(=O)NCCN)cc3)nc2n(CCC)c1=O`: the Potency result in assay [1], in assay [2], in assay [3] and in assay [7] was “inactive” in each case.
